High-throughput results (PubChem)
Hits are enriched below; roughly 5.3% of the tested compounds scored in any of these assays.
CtBP-E1A blk = inhibitors of CtBP/E1A interaction; AlphaScreen GST-E1A/His-CtBP binding, 1536-well; stronger effect = lower value; activity change, % (test concentration not listed); AID 651724; 340,000 tested, 0.49% active; in the data active = activity change below about -65%; inconclusive = mostly about -30% to -63%; note: % is set by controls: 0 for no effect and ±100 for the full control effect
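AlphaScreen with 125 nM GST-E1A and 125 nM His-CtBP (5X stocks) in Tris pH 8.0, 300 mM NaCl, BSA, Tween 20, TCEP. Compounds preincubated 2 h at 37 deg C, then glutathione donor/nickel acceptor beads added for 1 h at 37 deg C in dark.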
BAZ2B block = inhibitors of human BAZ2B bromodomain; AID 504333; Q9UIF8; AlphaScreen BAZ2B-H3K14Ac peptide displacement; Potency, µM (doses to about 114 µM), inactives show at the top dose activity change, negative = inhibition, usual class: inhibitors; 360,000 tested, 4.4% active; note: potency is the fitted concentration of half-maximal effect; % is set by controls: 0 for no effect and ±100 for the full control effect; nearly all actives have a fitted effect of over 60% in size
Target sequence (Q9UIF8 whole entry, looked up): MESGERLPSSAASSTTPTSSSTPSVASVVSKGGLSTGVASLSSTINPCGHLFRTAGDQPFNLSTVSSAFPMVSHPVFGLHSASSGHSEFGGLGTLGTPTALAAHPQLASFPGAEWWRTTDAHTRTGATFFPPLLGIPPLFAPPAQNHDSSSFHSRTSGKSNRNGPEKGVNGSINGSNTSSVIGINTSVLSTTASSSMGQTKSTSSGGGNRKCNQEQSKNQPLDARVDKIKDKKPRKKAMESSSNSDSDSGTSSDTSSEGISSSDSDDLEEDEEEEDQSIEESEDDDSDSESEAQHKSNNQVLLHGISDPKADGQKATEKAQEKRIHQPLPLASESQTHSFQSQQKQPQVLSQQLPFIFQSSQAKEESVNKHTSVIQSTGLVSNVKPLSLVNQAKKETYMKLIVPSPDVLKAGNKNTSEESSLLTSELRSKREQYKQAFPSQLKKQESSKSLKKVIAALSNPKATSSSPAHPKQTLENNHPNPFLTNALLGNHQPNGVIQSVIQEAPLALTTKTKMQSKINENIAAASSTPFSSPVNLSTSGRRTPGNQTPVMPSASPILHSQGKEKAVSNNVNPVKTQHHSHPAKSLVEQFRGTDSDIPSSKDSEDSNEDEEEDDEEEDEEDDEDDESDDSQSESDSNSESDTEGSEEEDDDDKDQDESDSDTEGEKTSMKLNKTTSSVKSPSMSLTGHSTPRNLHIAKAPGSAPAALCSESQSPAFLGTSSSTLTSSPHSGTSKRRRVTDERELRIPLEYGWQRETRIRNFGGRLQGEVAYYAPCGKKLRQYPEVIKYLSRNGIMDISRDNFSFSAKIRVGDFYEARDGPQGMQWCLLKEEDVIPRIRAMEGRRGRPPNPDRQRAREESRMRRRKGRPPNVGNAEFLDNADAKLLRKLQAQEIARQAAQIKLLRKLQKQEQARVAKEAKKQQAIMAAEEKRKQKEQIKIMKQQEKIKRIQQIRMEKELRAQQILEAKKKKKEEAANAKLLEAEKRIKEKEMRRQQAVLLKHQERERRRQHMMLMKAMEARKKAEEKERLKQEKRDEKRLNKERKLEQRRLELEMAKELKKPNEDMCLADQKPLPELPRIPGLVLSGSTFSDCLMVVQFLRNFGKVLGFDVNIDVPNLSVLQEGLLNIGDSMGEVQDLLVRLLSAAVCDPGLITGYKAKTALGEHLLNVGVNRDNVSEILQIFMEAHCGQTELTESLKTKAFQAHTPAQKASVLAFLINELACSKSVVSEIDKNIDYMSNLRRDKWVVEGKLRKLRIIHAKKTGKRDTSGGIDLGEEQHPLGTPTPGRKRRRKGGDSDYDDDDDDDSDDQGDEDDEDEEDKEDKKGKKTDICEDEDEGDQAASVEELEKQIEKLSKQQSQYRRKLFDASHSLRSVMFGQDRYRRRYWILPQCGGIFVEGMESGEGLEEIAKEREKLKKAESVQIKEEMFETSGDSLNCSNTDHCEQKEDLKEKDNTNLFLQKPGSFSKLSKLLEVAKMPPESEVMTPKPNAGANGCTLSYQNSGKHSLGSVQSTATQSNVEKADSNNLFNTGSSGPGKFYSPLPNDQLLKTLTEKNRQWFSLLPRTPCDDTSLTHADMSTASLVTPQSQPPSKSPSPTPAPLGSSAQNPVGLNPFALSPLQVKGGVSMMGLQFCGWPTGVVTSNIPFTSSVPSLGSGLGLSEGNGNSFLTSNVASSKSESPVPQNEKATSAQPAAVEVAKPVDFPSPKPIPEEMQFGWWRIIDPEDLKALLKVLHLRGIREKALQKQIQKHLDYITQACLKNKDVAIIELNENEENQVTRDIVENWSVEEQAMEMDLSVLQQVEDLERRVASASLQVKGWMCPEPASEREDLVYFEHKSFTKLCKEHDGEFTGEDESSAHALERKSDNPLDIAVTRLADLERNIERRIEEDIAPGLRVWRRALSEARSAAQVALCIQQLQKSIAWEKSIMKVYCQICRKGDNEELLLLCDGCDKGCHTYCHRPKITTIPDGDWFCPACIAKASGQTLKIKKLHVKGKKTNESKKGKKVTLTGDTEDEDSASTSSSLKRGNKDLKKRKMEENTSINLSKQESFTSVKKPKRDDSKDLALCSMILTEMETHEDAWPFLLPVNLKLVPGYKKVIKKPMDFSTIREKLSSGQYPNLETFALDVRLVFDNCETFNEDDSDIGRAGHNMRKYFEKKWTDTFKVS
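Protein-peptide AlphaScreen: BAZ2B 50 nM, b-H3K14Ac 50 nM, 1x PBS pH 7.4 + 0.01% Tween-20. Preincubation 30 min RT; cpd 30 min RT (top 110 uM); beads 20 min RT, light-protected.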
JMJD2A Tudor = inhibitors of human JMJD2A Tudor domain; O75164; AlphaScreen JMJD2A-Tudor / H3K4me3 peptide binding; Potency, µM (series often up to 114 µM), without a hit: top-dose activity change, negative = inhibition, usual class: inhibitors; 390,000 tested, 4.4% active; AID 504339; note: potency is the fitted concentration of half-maximal effect; % is set by controls: 0 for no effect and ±100 for the full control effect; nearly all actives have a fitted effect of over 50% in size
Six1-Eya2 inh = Six1/Eya2 interaction inhibition; Q15475+O00167; AlphaScreen GST-Six1/His-Eya2 binding, biochemical; stronger effect = lower value; activity change, % (concentration not given with the values); 360,000 tested, 0.56% active; in the data active = activity change below about -65%; inconclusive = mostly about -30% to -63%; note: % is set by controls: 0 for no effect and ±100 for the full control effect
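Compounds are tested against tagged Six1 and Eya2 proteins bridged by glutathione donor and nickel acceptor beads; after a one-hour incubation at 37 °C without light, AlphaScreen emission is recorded.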
TDP1 inh = TDP1 (human) enzyme inhibition; Potency, µM (highest dose often 130 µM), for the others: top-dose activity change, negative = inhibition, actives largely listed as inhibitors; Q9NUW8; 350,000 tested, 0.28% active; recombinant TDP1, AlphaScreen DNA substrate cleavage; note: potency is the fitted concentration of half-maximal effect; % is set by controls: 0 for no effect and ±100 for the full control effect; nearly all actives have a fitted effect of over 40% in size
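AlphaScreen read-out: signal falls as enzyme removes the 3' tyrosine-FITC from a 5'-biotinylated DNA oligo (15 nM, 5 min, RT). Enzyme was E. coli-made recombinant Tdp1 at 1 nM, exposed to compound for 15 min beforehand; beads 10 ug/ml, 10 min.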
HP1b chromo inh = blocks HP1-beta chromodomain binding to methylated histone tails; Potency, µM (series often up to 114 µM), without a hit: at the highest dose activity change, negative = inhibition, most hits filed as inhibitors; 390,000 tested, 0.56% active; AlphaScreen HP1-beta / biotin-H3K9me3 peptide binding; P83916; AID 540317; note: potency is the fitted concentration of half-maximal effect; nearly all actives have a fitted effect of over 70% in size
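HP1-beta protein (50 nM final) preincubated 30 min at room temperature with biotinylated H3(1-18)K9me3 peptide (50 nM) in PBS pH 7.4, 0.01% Tween-20, then compound added for 30 min. AlphaScreen streptavidin donor/nickel chelate acceptor beads (10 ug/mL final), 30 min dark, luminescence read.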
* hit, by the source's call; ? = inconclusive; / = not tested or not shown; [ ] = another dose, or the depositor's remark. Unless noted, calls come from the whole dose curve; as a rule, active = well fitted inhibition curve with a large enough effect; inconclusive = small, poorly fitted or top-dose-only effect; inactive = no such curve, though single readings can be large or run the other way.

SMILES	CtBP-E1A blk	BAZ2B block	JMJD2A Tudor	Six1-Eya2 inh	TDP1 inh	HP1b chromo inh
COc1cccc(C(=O)NCC2OCCc3ccccc32)c1 (stereo not drawn)	/	5.2%	9.6%	/	-2.1%	79.8%
COC(=O)c1ccc(C(NC(=O)OCc2ccccc2)/C(=C/[C@@H](C)C(=O)NC2CCCCC2)c2cccnc2)cc1 (stereo partly drawn)	/	/	/	/	12.3%	/
Cc1nc2[nH]c(=S)n(C)c(=O)c2nc1C	-2.5	-11.3%	89.1µM*	2.5	0.0%	15.5%
COc1ccc(Br)c2oc(S)cc(=O)c12	/	-9.4%	35.5µM*	-13.5	1.3%	34.4%
COc1ccc(C2c3c(-c4ccccc4O)n[nH]c3C(=O)N2Cc2ccco2)cc1 (stereo not drawn)	-7.1	35.5µM*	?	-20.7	9.0%	-14.8%
COc1ccc(C2C(C(C)=O)=C(O)C(=O)N2Cc2ccccc2)c(OC)c1 (stereo not drawn)	2.6	-3.5%	1.7%	3.2	/	16.0%
CCOc1ccc(NC(=O)c2oc(=O)c3ccccc3c2-c2ccc(C)cc2)cc1	/	-17.0%	-12.8%	/	11.6%	37.2%
CCc1ccc(CNC(=O)C2CCN(C(=O)c3ccc(-n4ccc5ccccc54)s3)CC2)cc1	/	-0.2%	-12.7%	/	0.0%	19.8%
Cc1ccc(C(=O)c2c(N)c(C(=O)Nc3ccccc3Cl)c3ccccn23)cc1	/	-1.0%	-6.4%	/	0.0%	30.1%
CN(C)c1ccc(CNc2nc(-c3ccco3)nn2S(C)(=O)=O)cc1	/	?	-33.8%	/	5.7%	24.5%
COc1ccc(OCCOCCN2CCc3ccccc3C2)cc1	-3.5	50.1µM*	2.51µM*	-3.4	-5.2%	?
CCN(CC)CCCNC(=O)c1ccc2c(c1)sc1nc(-c3ccc(C)cc3)cn12	/	39.8µM*	?	/	3.9%	-9.9%
COc1ccc(-c2[nH]c(-c3ccc(C(=O)O)cc3)nc2-c2ccccc2)cc1	-7.6	79.4µM*	?	-4.5	5.8%	18.7%
Cc1cccc(N(Cc2ccccc2F)S(C)(=O)=O)c1	4.6	3.0%	-2.9%	9.8	3.0%	28.2%
Cc1cc(=O)n(CC(=O)Nc2ccc(Cl)c(Cl)c2)c(-n2nc(C)cc2C)n1	/	?	?	/	2.6%	45.0%
CC(C)=CCC/C(C)=C/CO/N=C1/C[C@@H](O)[C@@H](O)[C@@H]2[C@@H]3C(=O)N(c4cccc(Oc5ccccc5)c4)C(=O)[C@H]3CC[C@H]12	/	/	/	/	4.8%[21 µM]	/
O=c1[nH]nc(SCc2ccccc2)c(=O)[nH]1	28.2	-6.1%	-8.7%	1.5	0.0%	26.2%
CC(Cc1n[nH]c(=S)n1N)c1ccccc1 (stereo not drawn)	5.8	14.9%	3.16µM*	1.8	/	?
Oc1ccc(/C=N/Nc2ccc(Cl)nn2)c(O)c1O	/	10µM*	11.2µM*	-95.3*	/	?
COc1cccc(C(=O)NCC(c2ccc(N(C)C)cc2)N2CCCC2)c1OC (stereo not drawn)	/	-38.6%	-14.9%	/	3.8%	17.3%
O=C(O)C1=C(C(=O)O)C2C=CC1C2	4.1	/	89.1µM*	-5.0	/	-10.7%[57 µM]
CCCC[C@@H]1C[C@H]1C(NC(=O)c1cccnc1)c1ccc(-c2ccccc2)cc1 (stereo partly drawn)	/	/	/	/	5.7%	/
Oc1ccc(/C=N/Nc2cc(N3CCOCC3)nc(N3CCOCC3)n2)cc1O	-14.7	?	56.2µM*	-23.5	9.1%	?
O=C(c1ccc(N2C(=O)C3C4CC(C(Br)C4Br)C3C2=O)cc1)N1CCCCC1 (stereo not drawn)	-1.3	-26.7%	-16.0%	2.9	31.6µM*	22.0%
COc1ccc(C(=O)N2CCN(Cc3ccccc3[N+](=O)[O-])CC2)cc1	0.4	50.1µM*	22.4µM*	1.2	/	?
SMILES	CtBP-E1A blk	BAZ2B block	JMJD2A Tudor	Six1-Eya2 inh	TDP1 inh	HP1b chromo inh
c1ccc(-c2nc(N3CCCCCC3)c3ccccc3n2)nc1	-72.8*	50.1µM*	?	-75.2*	13.5%	35.7%
COCCCNC(=S)NNC(=O)c1ccccc1Br	-0.3	-12.2%	-19.2%	0.4	4.9%	44.9%
N#CC(=C1Nc2ccccc2N1)S(=O)(=O)c1ccccc1	17.2	-12.3%	25.1µM*	-12.1	4.9%	-17.3%
Cc1cccc(-n2c(-c3ccncc3)n[nH]c2=S)c1C	10.4	-12.9%	12.6µM*	12.7	17.8µM*	11.1%
Cc1ccc(OCCCCn2ccnc2C)c(C)c1	-1.0	22.4µM*	1µM*	-11.0	11.6%	?
CCOc1ccccc1CNC(=O)Cn1nc(N2CCN(c3ccccc3)CC2)ccc1=O	/	?	-13.3%	/	-7.9%	24.2%
CCOC(=O)c1nc(Nc2ccc(C(=O)O)cc2)c2ccccc2n1	?	-7.1%	28.2µM*	?	3.1%	8.5%
Cc1ccc(NC(=S)NNC(=S)Nc2ccc(C)cc2)cc1	0.7	/	-29.2%	-2.7	/	-12.5%
C#CCOCCOCCOCCNc1nc(N2CCN(C(=O)[C@H]([C@@H](C)CC)n3cc([C@@H](N)Cc4ccc(O)cc4)nn3)CC2)nc(N2CCN(C(=O)[C@H]([C@@H](C)CC)n3cc([C@@H](N)Cc4ccc(O)cc4)nn3)CC2)n1	-5.9	50.1µM*	?	-9.6	1.3%	34.9%
O=C(/C(=C/O)N=Nc1ccc(Cl)cc1)c1ccncc1	-7.7	31.6µM*	?	-19.2	11.5%	-50.0%
CCOC(=O)c1cc(C)n(-c2ccccc2)c1C	-3.5	79.4µM*	-29.3%	-1.4	2.5%	0.8%
O=C(NCCc1ccc(F)cc1)C(=O)NCC(c1cccs1)S(=O)(=O)c1ccccc1 (stereo not drawn)	/	3.9%	-7.0%	/	7.0%	42.3%
Cc1ccc(Nc2nc(N)nc(CN3CCN(Cc4ccc5c(c4)OCO5)CC3)n2)c(C)c1	-1.9	56.2µM*	-32.8%[57.1 µM]	-4.4	2.9%	?
COc1cccc(C(=O)N2CCN(C3CCN(Cc4ccccc4)CC3)CC2)c1OC	-1.7	17.8µM*	0.794µM*	5.1	/	22.4µM*
CCOc1cc(C(c2c(O)nc(SC)[nH]c2=O)c2c(O)nc(SC)[nH]c2=O)ccc1O	0.3	/	?	2.8	/	-12.2%
COc1cccc(N2CCN(C(=O)/C=C/c3ccco3)CC2)c1	-20.1	50.1µM*	-13.5%	-9.9	5.9%	-8.9%
CCOc1ccc(C2C(C(N)=O)=C(C)Nc3nc(-c4ccc(OC)cc4)nn32)cc1 (stereo not drawn)	/	8.6%	-5.5%	/	/	20.5%
O=[N+]([O-])c1ccc(C[n+]2cccc3ccccc32)cc1	-2.0	-18.0%	1.7%	0.0	0.0%	21.9%
CC(=O)Nc1cccc(-c2csc(Nc3ccccn3)n2)c1	7.4	-11.4%	?	-8.7	9.9%	5.6%
CC[C@H](C)NC(=O)c1ccc(Cn2c(=S)[nH]c3c([nH]c4ccc(OC)cc43)c2=O)cc1	-2.2	70.8µM*	?	-11.4	-2.3%	-1.1%
COC(=O)c1ccc(OCCOc2ccccc2)cc1	33.9	4.7%	16.8%	30.2	0.0%	46.3%
COc1ccc(NC(=O)CCn2cccn2)cc1OC	/	0.6%	-15.7%	/	1.9%	33.6%
